Assay outcomes (PubChem)
PglD DTNB: blocks C. jejuni PglD acetyltransferase activity. inhibition, % at 12.5 µM. 360,000 compounds, 0.098% hits. purified PglD enzyme, DTNB colorimetric CoA detection; in the data active = inhibition above about 16%, passing the limit was not always enough
CFTR F508del cor: correctors of CFTR F508del function in bronchial epithelial cells; 350,000 compounds, 0.36% hits; activity (quench increase), % at 7.58 µM; CFBE cells, YFP halide quenching; stimulated with forskolin plus potentiator P3; % fluorescence drop versus neutral controls;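 active = mean added fluorescence quench of at least 8% versus neutral control, with both replicates also reaching 8%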;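 also: cells transiently co-express mutant CFTR-F508del with the halide-sensitive YFP; corrector assay measuring rescue of mutant channel to the surface after 24 h compound exposure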
Statin myotox sup: suppression of simvastatin myotoxicity | rescue of ATP level, % at 7.49 µM | AID 602340 | 330,000 compounds, 0.78% hits | C2C12 myotubes + simvastatin, ATP luminescence, 48 h; scaled: DMSO 0, geranylgeraniol control 100;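 active = mean ATP rescue above about 67%, or every replicate alone reaching that limit, limit read from the data, passing the limit was not always enough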;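 also: myotubes were challenged with 10 µM simvastatin during compound exposure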
ARNT TACC3 PPI: ARNT/TACC3 interaction disruption; inhibition, % at 9.99 µM; AlphaScreen His-ARNT PAS-B/GST-TACC3 binding, luminescence; TACC3 fragment carries E629A point mutation; AID 623870; 390,000 compounds, 0.66% hits; Q9Y6A5;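 active = mean inhibition of replicates at least 50% and at least half of replicates each reaching 50%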
Numbers stand for hits. A selection: hits, their analogues and other compounds. The true share with any hit is near 1.4%.

For COc1ccc(NC(=O)N(C)C[C@H]2OCCCC[C@@H](C)Oc3ccc(NC(=O)Cc4ccccc4)cc3C(=O)N([C@@H](C)CO)C[C@@H]2C)cc1 the results were PglD DTNB inactive, CFTR F508del cor inactive and ARNT TACC3 PPI inactive.
For CC12CCC(C(=O)N(CSC(=S)N/N=C\c3ccccc3O)C1=O)C2(C)C (configuration not stated) the results were PglD DTNB inactive, Statin myotox sup inactive and ARNT TACC3 PPI 66.
`Cc1cc(=O)[nH]c(N/N=C/c2ccc(Br)s2)n1` gave PglD DTNB inactive and ARNT TACC3 PPI 61.
For COc1cc(OC)cc(C(=O)NC(=S)NNC(=O)c2cnccn2)c1 the results were PglD DTNB inactive, CFTR F508del cor inactive and ARNT TACC3 PPI 66.
For Cc1noc(C)c1S(=O)(=O)Nc1ccc2c(c1)CC(=O)N([C@@H](C)CO)C[C@@H](C)[C@@H](CN(C)Cc1ccc(C(=O)O)cc1)O2 the results were PglD DTNB inactive, CFTR F508del cor inactive, Statin myotox sup inactive and ARNT TACC3 PPI inactive.
Screening O=S(=O)(c1ccccc1)c1nc(-c2ccco2)oc1N1CCCCCC1 returned PglD DTNB inactive, Statin myotox sup 105.1 and ARNT TACC3 PPI inactive.
For C/C(=N/NS(=O)(=O)c1ccc(Br)cc1)c1ccc(NC(=O)c2ccc(C)o2)cc1 the results were PglD DTNB inactive, Statin myotox sup 75.5 and ARNT TACC3 PPI inactive.
COCCNC(=O)CSc1nc2ccccc2c2nc(C)nn12 was read as PglD DTNB inactive, Statin myotox sup 124 and ARNT TACC3 PPI inactive.
`O=C1c2ccccc2C(=O)N1Cc1cnc(N2CCN(c3ccccc3)CC2)s1` gave CFTR F508del cor 11 and ARNT TACC3 PPI inactive.
CC(=O)c1cnn(-c2ccccc2)c1C was read as CFTR F508del cor inactive, Statin myotox sup inactive and ARNT TACC3 PPI inactive.
CN(Cc1ccccc1F)C(=O)c1ccc(NC(=O)CC2SC(N3CCCCC3)=NC2=O)cc1 (configuration not stated) was read as PglD DTNB inactive, CFTR F508del cor inactive, Statin myotox sup inactive and ARNT TACC3 PPI inactive.
CN(C)c1ccc(NC(=O)CC(NCc2ccccn2)C(=O)O)cc1 (configuration not stated) was read as PglD DTNB inactive, Statin myotox sup inactive and ARNT TACC3 PPI 76.9.
O=C(C[C@@H]1CC[C@H](NS(=O)(=O)c2ccc(F)cc2)[C@H](CO)O1)NC1CCC1 was read as PglD DTNB inactive, CFTR F508del cor inactive, Statin myotox sup inactive and ARNT TACC3 PPI inactive.
For Cc1ccc(S(=O)(=O)Nc2ccc3c(c2)C(=O)N([C@H](C)CO)C[C@H](C)[C@@H](CN(C)S(=O)(=O)c2ccc(C)cc2)O3)cc1 the results were PglD DTNB inactive, CFTR F508del cor inactive, Statin myotox sup inactive and ARNT TACC3 PPI inactive.
CN(C)CC(=O)Nc1ccc2c(c1)[C@H]1C[C@H](CC(=O)NCc3cccc(F)c3)O[C@H](CO)[C@H]1O2 was read as PglD DTNB inactive, CFTR F508del cor inactive, Statin myotox sup inactive and ARNT TACC3 PPI inactive.
CCN1/C(=C/C(C)=O)Sc2ccc(OC)cc21 was read as PglD DTNB inactive and ARNT TACC3 PPI inactive.
Screening CC(=O)c1c(C)[nH]c(C(=O)CSc2nnc(C3CCCCC3)n2N)c1C returned PglD DTNB inactive, Statin myotox sup 122 and ARNT TACC3 PPI inactive.
Screening Cc1ccccc1S(=O)(=O)N[C@H]1CC[C@H](CCn2cc(-c3ccc(F)cc3)nn2)O[C@@H]1CO returned PglD DTNB inactive, CFTR F508del cor inactive, Statin myotox sup inactive and ARNT TACC3 PPI inactive.
`O=C(CC1CC1)N1CC2(C1)[C@@H](c1ccccc1)[C@@H](CO)N2Cc1cccc(F)c1` gave CFTR F508del cor inactive.
For CCC(=O)N(C)C[C@@H]1Oc2cc(C#CCC3CCCC3)ccc2S(=O)(=O)N([C@H](C)CO)C[C@@H]1C the results were PglD DTNB inactive, CFTR F508del cor inactive, Statin myotox sup inactive and ARNT TACC3 PPI inactive.
